For 32 compounds, activation results are on record in PubChem BioAssay AID602247 (The Scripps Research Institute Molecular Screening Center, 2012).

Each structure is given as a SMILES string. In all, about 360,000 compounds went through this assay and about 80 (0.02%) were called active. What follows is part of a selection rich in actives, with near analogues and random picks from the rest. A number with no mark means an inactive call.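 The calls were made as follows: active = activation above the run cutoff, the mean activation of all test compounds plus 3 SD (cut at about 40% in these data); inactive = the rest.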

This test can be described thus: ATP EC20 calcium response enhancers, parental CHO-K1 – cell-based, Fluo-8 calcium fluorescence, full deck, 1536-well, counter-screen for M1 PAM project, primary screen (AID 602247).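 Also: peak over basal fluorescence ratio in a 140 s read after ATP addition.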 The following applies: parental CHO-K1, ATP EC20, Fluo-8 calcium fluorescence; at 3 µM; hits give high values; 0% at ATP EC20, 100% at ATP max.
Take `NC(=O)C1CCN(Cc2nc3c(Br)cc(Br)cc3c(=O)[nH]2)CC1`: the activation is 8.89%.

Turning to `CCOC(=O)c1sc(N)c(C#N)c1COC(=O)C1=COCCO1`, the activation was -16.5%.

Take `O=c1cc(CN2CCN(S(=O)(=O)/C=C/c3ccccc3)CC2)c2ccc(O)cc2o1`: the activation was -3.7%.

With `CCOC(=O)C1(Cc2ccc(O)cc2)NC(c2ccccc2F)C2C(=O)N(C)C(=O)C21` (configuration not stated), the activation was 24%.

As for `COc1cc(OC)cc(C(=O)NNC(=O)CNC(=O)c2ccc(Br)o2)c1`, the activation was -26.2%.

Turning to `CCOc1ccc(NC(=S)N2CCC(N(C)CC3CCCO3)CC2)cc1` (configuration not stated), the activation is 23.7%.

Consider `COc1ccc(C2=NOC(Cn3nc(C(=O)NCc4ccc5c(c4)OCO5)cc3-c3ccccc3)C2)cc1` (configuration not stated), for which the activation is 14.9%.

Consider `CC1CCCN(C(C(=O)Nc2ccc(C(C)C)cc2)c2ccc3c(c2)OCO3)C1` (configuration not stated), for which the activation was 10.5%.

With `CCC(=O)c1ccc(OCC(=O)N(CC)CC2COc3ccccc3O2)cc1` (configuration not stated), the activation is 15.6%.

In the case of `Cc1ccc(NS(=O)(=O)c2c(C)[nH]c(=O)[nH]c2=O)cc1C`, the activation is 7.33%.

As to `CCCCOc1ccc(C(=O)NCC(=O)OCC(=O)c2c(N)n(C)c(=O)n(C)c2=O)cc1`, the activation is -1.27%.

Consider `Cc1ccc2nc(NC(=O)C3CSC4(C)CCC(=O)N34)sc2c1` (configuration not stated), for which the activation was -12.5%.

`O[C@H]1C[C@H](c2ccc(Cl)cc2)N(Cc2cccs2)C[C@@H]1n1cc(C2CC2)nn1`: the activation is 47.2% (active).

With `O=C1c2ccccc2C(=O)N1CCc1nn[nH]n1`, the activation is 16.6%.

`CN(C)/C(CN1CCCCC1)=C1\N=C(c2ccccc2)OC1=O`: the activation is 19.8%.

`Cc1ccc(Cn2cc(C(=O)NN)c(=O)c3ccc(F)cc32)cc1`: the activation is -28.1%.

Regarding `CC(=O)Nc1ccc(NC(=O)C2CCCN2S(=O)(=O)c2cccc(C(F)(F)F)c2)cc1` (configuration not stated), the activation is -6.05%.

For the compound `COC(=O)c1cccc(N(C(=O)CNC(=O)c2cccs2)C(C(=O)NCC2CCCO2)c2ccc(OC)c(OC)c2)c1` (configuration not stated), the activation is 6.05%.

As for `COc1ccc(O)c(C=Nc2cc(C)on2)c1`, the activation is 1.78%.

Turning to `CC(C)C(=O)N1CC(=O)Nc2ccc(F)cc2C1c1ccc(F)cc1` (configuration not stated), the activation is 3.77%.

In the case of `CC(NC(=O)COc1cccnc1[N+](=O)[O-])c1ccc(Cl)cc1Cl` (configuration not stated), the activation was -1.02%.

In the case of `CC(OC(=O)CNC(=O)c1cccc(F)c1)C(=O)NC1CCCCC1C` (configuration not stated), the activation is 10.1%.

With `Cc1ccc(C)c(NC(=O)C2CC(=O)N(C(C)C)C2)c1` (configuration not stated), the activation was 12.2%.

Consider `CCOc1ccccc1N1CCN(C(=S)Nc2ccc(S(N)(=O)=O)cc2)CC1`, for which the activation was 17.3%.

As to `COc1ccc(CCN2CC(C(=O)OCC(=O)NCc3ccccc3Cl)CC2=O)cc1OC` (configuration not stated), the activation is -3.82%.

As for `COc1cc(CCC(=O)N2CCN(c3ccccc3Cl)CC2)cc(OC)c1OC`, the activation was 15.8%.

`OC1CCCN(c2ncnc3c2nnn3Cc2c(F)cccc2Cl)C1` (configuration not stated): the activation is 20.4%.

Take `O=C(CN(c1ccccc1)S(=O)(=O)c1ccc(Cl)cc1)Nc1ccccc1C(=O)N1CCCC1`: the activation is 8.26%.

Turning to `O=C(NNS(=O)(=O)c1ccc([N+](=O)[O-])cc1)C1CCCCC1`, the activation is -9.25%.

`O=C(CSCc1ccccc1Cl)NNC(=O)c1ccccc1`: the activation was 2.85%.

As to `CN(C)/C=C(\C#N)C(=O)c1cccnc1Oc1ccc(F)cc1F`, the activation is 13.9%.

Turning to `Cc1nc(C(F)(F)F)ccc1C(=O)N1CCC1(C)C(=O)NS(=O)(=O)c1ccccc1Cl` (configuration not stated), the activation is 11.4%.
